This passage reports growth results from PubChem BioAssay (NCI).

Common to all, as to assay: NCI-60 one-dose screen, 48 h (100 = growth as untreated, 0 = no growth, -100 = all killed)
In one assay the test system is HT29 colon. The following applies: 10 µM.
In another assay the test system is SNB-75 CNS. Conditions: 10 µM.
The next assay has as its system SNB-19 CNS. Conditions: 10 µM.
Another assay has as its system U251 CNS. Conditions: 10 µM.
For a further assay, the system named is PC-3 prostate. Conditions: 10 µM.
The next assay concerns SK-MEL-5 melanoma. The following applies: 10 µM.
Another assay deals with UACC-62 melanoma. The following applies: 10 µM unless noted.
For the next assay, the system named is LOX IMVI melanoma. Conditions: 10 µM.
A further assay concerns SK-MEL-28 melanoma. Conditions: 10 µM.
For another assay, the system named is SK-MEL-2 melanoma. The following applies: 10 µM.
The next assay deals with EKVX NSCLC. Conditions: 10 µM.
The next assay concerns UO-31 renal. Conditions: 10 µM.
Another assay concerns TK-10 renal. The following applies: 10 µM unless noted.
A further assay deals with ACHN renal. Conditions: 10 µM.
Another assay deals with CAKI-1 renal. Conditions: 10 µM.
The next assay relates to HL-60(TB) leukemia. The following applies: 10 µM.
In another assay the test system is CCRF-CEM leukemia. Conditions: 10 µM.
The next assay concerns SN12C renal. The following applies: 10 µM.
For the next assay, the system named is HCT-15 colon. The following applies: 10 µM.
For a further assay, the system named is A498 renal. The following applies: 10 µM.

This is part of a sample that, as a whole, favours compounds with a hit. Of some 83,000 tested, about 20% had one in any assay.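 48-hour exposure, single concentration, 96-well plates; percent growth endpoint where 0 means no net growth. Active: below 10.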 Values without a mark were called inactive. The source made the active and inactive calls.

Consider `O=C(O)c1cc(Cc2ccc(O)c(C(=O)O)c2)ccc1O` (tested in a mixture with another compound), for which the growth in the assay on HT29 colon was 25%; in the assay with SNB-75 CNS it was 51.2%; in the assay with SNB-19 CNS, 85.6%; in the assay on U251 CNS it was 70.4%; with PC-3 prostate, -31.5% (active); with SK-MEL-5 melanoma it was 71.3%. In addition, the growth is 69.5% in the assay on UACC-62 melanoma; -47.3% (active) in the assay with LOX IMVI melanoma; 84.6% in the assay with SK-MEL-28 melanoma; -53.3% (active) in the assay on SK-MEL-2 melanoma; 73.8% with EKVX NSCLC; 42.6% in the assay on UO-31 renal. Further, the growth with TK-10 renal is 93%; in the assay on ACHN renal it was 77%; with CAKI-1 renal it was 58.4%; with HL-60(TB) leukemia, 21.3%; in the assay with CCRF-CEM leukemia, 0.136% (active).

For the compound `[Cl][Hg][c]1ccc2ccccc2c1`, the growth is -71.3% (active) in the assay with HT29 colon; -85.3% (active) with SNB-75 CNS; -62.9% (active) in the assay with SNB-19 CNS; 93.1% in the assay on U251 CNS; -35.1% (active) in the assay with PC-3 prostate; -100% (active) with SK-MEL-5 melanoma. Besides, the growth in the assay with UACC-62 melanoma was -43% (active); with LOX IMVI melanoma it was -100% (active); in the assay with SK-MEL-28 melanoma, -89% (active); in the assay on SK-MEL-2 melanoma, -90.7% (active); with EKVX NSCLC, -48.6% (active); in the assay with SN12C renal, -67.1% (active). The growth is -89.3% (active) in the assay on UO-31 renal; -95.3% (active) in the assay with TK-10 renal; -85.5% (active) with ACHN renal; -20.3% (active) in the assay with HL-60(TB) leukemia; 0.0061% (active) in the assay with CCRF-CEM leukemia.

On to `Cc1ccc(NC(=O)CBr)cc1`, for which the growth is 96.6% with HCT-15 colon; 115% in the assay on HT29 colon; 97.1% in the assay with SNB-75 CNS; 96.8% with SNB-19 CNS; 96.4% with PC-3 prostate; 96.4% in the assay on SK-MEL-5 melanoma. Further, the growth is 86.8% in the assay with UACC-62 melanoma; 49.8% with LOX IMVI melanoma; 102% in the assay on SK-MEL-28 melanoma; 110% in the assay on SK-MEL-2 melanoma; 86.1% in the assay with UO-31 renal; 110% in the assay on TK-10 renal. Further, the growth with ACHN renal is 108%; in the assay on CAKI-1 renal, 104%; in the assay with A498 renal, 99.3%; in the assay on CCRF-CEM leukemia it was 23.8%.

On to `O=[N+]([O-])/C=C/c1ccc(Cl)cc1[N+](=O)[O-]`, for which the growth with HT29 colon was -91.6% (active); in the assay with SNB-75 CNS, 55.4%; with SNB-19 CNS, 71.8%; with U251 CNS it was -39.8% (active); in the assay on PC-3 prostate, 46.4%; in the assay with SK-MEL-5 melanoma, 81.4%. Besides, the growth was 73.7% with UACC-62 melanoma; -94.1% (active) in the assay with LOX IMVI melanoma; 85% with SK-MEL-28 melanoma; 102% with SK-MEL-2 melanoma; 81.8% with EKVX NSCLC; -45.7% (active) in the assay with UO-31 renal. For the same compound, the growth is 75.3% in the assay with TK-10 renal; 30.3% in the assay with ACHN renal; 47.7% in the assay with CAKI-1 renal; 33.9% with HL-60(TB) leukemia; 8.23% (active) in the assay with CCRF-CEM leukemia.

Take `O=[N+]([O-])c1ccc(N(CCO)CCO)c2c1no[n+]2[O-]`: the growth with HT29 colon was -78.6% (active); in the assay on SNB-75 CNS it was -39.3% (active); in the assay with SNB-19 CNS, -17.9% (active); in the assay with U251 CNS, -69.2% (active); with PC-3 prostate, -5.95% (active); in the assay on SK-MEL-5 melanoma, -73.9% (active). Further, the growth in the assay on UACC-62 melanoma is -41.6% (active); with LOX IMVI melanoma, -26.5% (active); in the assay with SK-MEL-28 melanoma, -8.85% (active); in the assay on SK-MEL-2 melanoma, -16.3% (active); with EKVX NSCLC it was -9.06% (active); in the assay with UO-31 renal, 7.25% (active). Also, the growth in the assay on TK-10 renal was -13.4% (active); in the assay with ACHN renal it was -12.3% (active); in the assay with CAKI-1 renal, -11.9% (active); in the assay on A498 renal it was -15.6% (active); in the assay on HL-60(TB) leukemia, -33.1% (active); in the assay with CCRF-CEM leukemia, -38% (active).

Take `CC12OOC(c3ccccc31)c1c2ccc2ccccc12` (stereo not given): the growth with HCT-15 colon was -93.2% (active); in the assay with HT29 colon it was -81.3% (active); in the assay with SNB-75 CNS, -20.4% (active); with SNB-19 CNS, 64.8%; in the assay with U251 CNS, 50.3%; in the assay with PC-3 prostate it was -74.4% (active). Besides, the growth in the assay on SK-MEL-5 melanoma is 61.7%; in the assay on UACC-62 melanoma, 59.6%; with LOX IMVI melanoma, -91.2% (active); with SK-MEL-2 melanoma, 71.7%; with EKVX NSCLC, -51.5% (active); with UO-31 renal it was -95.4% (active). Further, the growth in the assay with TK-10 renal was -42.6% (active); in the assay with ACHN renal it was -100% (active); with CAKI-1 renal, -56.1% (active); in the assay with A498 renal it was 133%; in the assay on HL-60(TB) leukemia, -63.5% (active); with CCRF-CEM leukemia, -41.8% (active).

Regarding `Oc1c(I)cc(I)cc1I`, the growth in the assay with HCT-15 colon is 108%; in the assay on HT29 colon, 107%; with SNB-75 CNS, 87.9%; in the assay with SNB-19 CNS it was 96.3%; in the assay on U251 CNS, 106%; in the assay with PC-3 prostate, 93.1%. Moreover, the growth in the assay with SK-MEL-5 melanoma was 98.1%; in the assay with UACC-62 melanoma, 102%; in the assay with SK-MEL-28 melanoma, 101%; with SK-MEL-2 melanoma, 101%; with EKVX NSCLC, 108%; with SN12C renal it was 97.2%. Further, the growth with TK-10 renal is 103%; in the assay with ACHN renal, 103%; with CAKI-1 renal, 109%; in the assay with A498 renal, 97.9%; in the assay with HL-60(TB) leukemia, 105%; in the assay with CCRF-CEM leukemia, 94.5%.

Regarding `O=C1C=Cc2ccccc2C1=O`, the growth was 46.9% in the assay with HCT-15 colon; 112% with HT29 colon; 72.7% with SNB-19 CNS; 74.2% with U251 CNS; 72.9% in the assay with PC-3 prostate; 31.3% in the assay with SK-MEL-5 melanoma. The growth in the assay on UACC-62 melanoma is 100%; with LOX IMVI melanoma it was 90%; in the assay with SK-MEL-28 melanoma, 53.2%; in the assay on SK-MEL-2 melanoma it was 55.3%; with EKVX NSCLC it was 82.6%; in the assay on SN12C renal it was 92.1%. The growth was 50.3% in the assay with UO-31 renal; 87.9% with TK-10 renal; 46.5% with ACHN renal; 86.2% in the assay with CAKI-1 renal; 91.3% in the assay with A498 renal; 87.3% with HL-60(TB) leukemia. For the same compound, in the assay on CCRF-CEM leukemia, the growth was 74.1%.
